Screens (PubChem BioAssay)
The list is not random: actives were taken first. Their share in the collection is about 9.4%.
AMA1-RON2 inh – disrupts binding of P. falciparum AMA1 to RON2. AlphaScreen AMA1-biotinylated RON2 peptide binding. Potency, µM (doses to about 58.2 µM), for the others: at the highest dose activity change, negative = inhibition, usual class: inhibitors. 360,000 compounds, 0.2% hits;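 also: 0% = vehicle wells and -100% = peptide control; nearly all actives have a fitted effect of over 45% in size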
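AMA1 (3D7) with his tag at 25 nM final met compounds first, then biotinylated RON2 peptide at 25 nM; detection used donor plus acceptor beads, 10 µg/mL apiece, read by AlphaScreen after 30 min at room temperature.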
Pf growth 48h – inhibits P. falciparum growth in the first generation, 48 h; P. falciparum luciferase growth in erythrocytes, 48 h; Potency, µM (titrated, usually from 28.7 µM), for inactives: at the highest dose activity change, negative = inhibition, most hits filed as inhibitors; 310,000 compounds, 5.9% hits; AID 504832; also: % is scaled to controls: 0 for no effect and ±100 for the full control effect
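Luciferase-expressing P. falciparum in infected erythrocytes (2% hematocrit, 0.1% parasitemia final) in RPMI 1640/0.5% Albumax were exposed to compound for 48 hours at 37 C, 5% CO2; growth read as luminescence.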
Pf growth 96h – inhibits malaria parasite growth, 96 h; P. falciparum luciferase reporter growth, 96 h; Potency, µM (series often up to 28.7 µM), for the others: top-dose activity change, negative = inhibition, actives largely listed as inhibitors; 320,000 compounds, 6.9% hits; AID 504834; also: % is scaled to controls: 0 for no effect and ±100 for the full control effect
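Infected RBCs, 2% Hct / 0.05% parasitemia final; luciferase-reporter P. falciparum; cpd 96 h, 37 C, 5% CO2; luciferase detection reagent; luminescence.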
SARS PLP yeast – blocks SARS-CoV papain-like protease in a yeast assay. S. cerevisiae expressing SARS-CoV PLpro, growth rescue. Potency, µM (highest dose often 32.9 µM), for inactives: at the top dose activity, positive = growth rescue, actives largely listed as activators. 330,000 compounds, 0.19% hits. AID 485353; calls by dose curve; also: 0% is about no effect; nearly all actives have a fitted effect of over 55% in size
* marks the source's active call; other numbers are inactive results. Unless noted, calls follow the shape of the dose curve; as a rule, active = well fitted curve in the direction sought with a large enough effect; inconclusive = small, poorly fitted or top-dose-only effect, or another doubt; inactive = no such curve, though single readings can be large; an effect the other way counts as inactive or inconclusive. Potency is read from the fitted curve at half-maximal effect.

What do the screens show for `Cc1ccc(NC(=O)NCc2cccnc2)cc1`?
AMA1-RON2 inh: 0%; Pf growth 48h: 32%; Pf growth 96h: -6%; SARS PLP yeast: 0%

Results for CCCC1C(C#N)=C(N)Oc2n[nH]c(C(C)(C)C)c21 (configuration not stated) ?
AMA1-RON2 inh: -1%; Pf growth 48h: -5%; Pf growth 96h: 0%; SARS PLP yeast: -3%

How did O=C(c1cccc([N+](=O)[O-])c1)N1CCN(S(=O)(=O)N2CCCCC2)CC1 do in these assays?
AMA1-RON2 inh: 7%; Pf growth 48h: 17%; Pf growth 96h: inconclusive; SARS PLP yeast: 5%

How did NS(=O)(=O)c1ccc(N2N=C(c3ccccc3)CC2c2cccc(F)c2)cc1 (configuration not stated) do in these assays?
AMA1-RON2 inh: 102%; Pf growth 48h: inconclusive; Pf growth 96h: inconclusive; SARS PLP yeast: -18%

How did CCCC(=O)C1=C(O)C(C(=O)OC)C(C)(C)CC1=Nc1ccc(N)cc1 (configuration not stated) do in these assays?
AMA1-RON2 inh: -5%; Pf growth 48h: inconclusive; Pf growth 96h: inconclusive; SARS PLP yeast: 7%

Results for Cc1ccc(-c2c[n+](CC(=O)c3ccc(Br)cc3)c3n2CCCCC3)cc1 ?
AMA1-RON2 inh: -5%; Pf growth 48h: 5.2µM*; Pf growth 96h: -18%; SARS PLP yeast: 0%

How did Cc1cc2nc(-c3ccccc3)c(Cc3ccccc3)n2c(C)c1Br do in these assays?
AMA1-RON2 inh: -13%

Results for CCCCNC(=O)c1cc2c(=O)n3cccc(C)c3nc2n(Cc2ccncc2)c1=N ?
AMA1-RON2 inh: -6%; Pf growth 48h: 5.2µM*; Pf growth 96h: -25%; SARS PLP yeast: 3%

Results for Cc1c(-c2cccc(NC(=O)c3ccco3)c2)nc2ncccn12 ?
AMA1-RON2 inh: 5%; Pf growth 48h: inconclusive; Pf growth 96h: inconclusive; SARS PLP yeast: 0%

How did CCCCN(C)CCNC(=O)c1ccc(Cn2c(=S)[nH]c3ccc(Br)cc3c2=O)cc1 do in these assays?
AMA1-RON2 inh: 51%; Pf growth 48h: inconclusive; Pf growth 96h: 10µM*; SARS PLP yeast: 1%

How did CCCCn1c(-c2ccc(Cl)c(Cl)c2)nc2cc3[nH]c(=O)c(C(C)C)nc3cc21 do in these assays?
AMA1-RON2 inh: 30%; Pf growth 48h: inconclusive; Pf growth 96h: 4.7µM*; SARS PLP yeast: 1%

Results for Cc1ccc(S(=O)(=O)N2CCCCC2)cc1NC(=O)CNc1ccccc1N1CCCC1=O ?
AMA1-RON2 inh: -4%; Pf growth 48h: 13µM*; Pf growth 96h: inconclusive; SARS PLP yeast: -2%

How did COc1ccccc1Nc1nnc(SCC(=O)NC2CCCC2)s1 do in these assays?
AMA1-RON2 inh: 7%; Pf growth 48h: 12µM*; Pf growth 96h: 9.3µM*; SARS PLP yeast: -1%

How did COc1cccc(C2CC(c3ccc(C)cc3)=NN2C(=O)c2ccccc2F)c1OC (configuration not stated) do in these assays?
AMA1-RON2 inh: -13%; Pf growth 48h: 5.2µM*; Pf growth 96h: 4.1µM*; SARS PLP yeast: -3%

What do the screens show for `Cc1ccc(NC(=O)c2cccc(S(=O)(=O)N(C)C3CCCCC3)c2)nc1`?
AMA1-RON2 inh: -3%; Pf growth 48h: 5.2µM*; Pf growth 96h: 9.3µM*; SARS PLP yeast: -13%

What do the screens show for `CCCCOc1ccc(S(=O)(=O)NCc2csc(C)n2)cc1`?
AMA1-RON2 inh: 1%; Pf growth 48h: -8%; Pf growth 96h: 10µM*; SARS PLP yeast: 0%

What do the screens show for `CC1(C)Cc2c(sc(NC(=O)/C=C/C(=O)O)c2C#N)CO1`?
AMA1-RON2 inh: -2%; Pf growth 48h: 4.1µM*; Pf growth 96h: 2.9µM*; SARS PLP yeast: 1%

What do the screens show for `Cc1ccsc1/C=C(\C#N)C(=O)NCc1cccnc1`?
AMA1-RON2 inh: 30%; Pf growth 48h: 11%; Pf growth 96h: 39%; SARS PLP yeast: 5%

Results for Cc1oc2c(c1C(=O)c1ccccc1)C(=O)C(=O)c1ccccc1-2 ?
AMA1-RON2 inh: inconclusive; Pf growth 48h: 9.3µM*; Pf growth 96h: 13µM*; SARS PLP yeast: -40%

Results for O=S(=O)(c1ccc(SCc2ccccc2F)nc1)N1CCCC1 ?
AMA1-RON2 inh: 16%; Pf growth 48h: -18%; Pf growth 96h: -11%; SARS PLP yeast: 0%

Results for COc1ccc(S(=O)(=O)N2CCCC2)cc1NC(=O)c1ccccc1 ?
AMA1-RON2 inh: -17%; Pf growth 48h: 3%; Pf growth 96h: 12µM*; SARS PLP yeast: 9%

How did CCCCn1nnnc1C1(C)CCC(=O)N1Cc1ccc(F)cc1 (configuration not stated) do in these assays?
AMA1-RON2 inh: -5%

Results for CC1CCN(C(=O)c2cc3ccccc3o2)CC1 ?
AMA1-RON2 inh: 0%; Pf growth 48h: 110%; Pf growth 96h: inconclusive; SARS PLP yeast: inconclusive

How did Cc1ccc(Cn2nnnc2CN2CCC(n3nnc4cc(C)ccc43)CC2)cc1 do in these assays?
AMA1-RON2 inh: 11%; Pf growth 48h: inconclusive; Pf growth 96h: 13µM*; SARS PLP yeast: -2%

Results for Cc1oc(-c2cccc(Cl)c2)nc1CN1CCC(C(=O)NCc2ccco2)CC1 ?
AMA1-RON2 inh: 0%; Pf growth 48h: 4%; Pf growth 96h: -10%; SARS PLP yeast: 5%

Results for Cc1ccccc1-n1nc2c(c1NC(=O)CCCl)CSC2 ?
AMA1-RON2 inh: -1%; Pf growth 48h: -1%; Pf growth 96h: -11%; SARS PLP yeast: 2%

What do the screens show for `CCN(CC)CCN(C(=O)C1=COCCO1)c1nc2cc(C)cc(C)c2s1`?
AMA1-RON2 inh: 3%; Pf growth 48h: inconclusive; Pf growth 96h: -12%; SARS PLP yeast: -3%

What do the screens show for `Cc1nnsc1C(=O)Nc1cccc(Cl)c1`?
AMA1-RON2 inh: 3%; Pf growth 48h: 27%; Pf growth 96h: 11%; SARS PLP yeast: -5%

What do the screens show for `CCOc1ccc(OCc2ccc(C(=O)N3CCCC3)o2)cc1`?
AMA1-RON2 inh: 18%; Pf growth 48h: -7%; Pf growth 96h: 63%; SARS PLP yeast: -16%

What do the screens show for `Cc1cc(O)c(-c2cc(C(=O)Nc3cccnc3)[nH]n2)cc1C`?
AMA1-RON2 inh: 87%; Pf growth 48h: 2.6µM*; Pf growth 96h: 2.1µM*; SARS PLP yeast: -1%

How did COc1ccc(S(=O)(=O)N2CCCCCC2)cc1NC(=O)Cc1cc(OC)c(OC)c(OC)c1 do in these assays?
AMA1-RON2 inh: 0%; Pf growth 48h: inconclusive; Pf growth 96h: 3.7µM*; SARS PLP yeast: 16%

How did CCOC(=O)/C(C#N)=C/c1c(N2CCN(Cc3ccc4c(c3)OCO4)CC2)nc2c(C)cccn2c1=O do in these assays?
AMA1-RON2 inh: inconclusive; Pf growth 48h: 3.7µM*; Pf growth 96h: inconclusive; SARS PLP yeast: 2%
